Measurements reported in PubChem BioAssay (EPA / NIEHS).
The source made the active and inactive calls. How the source made its calls: active means hit-call score of the fitted dose curve at least 0.9, where 1 is the maximum; inactive means score below 0.9.

Key:
[1] = Tanguay_ZF_120hpf_MO24: Oregon State University Tanguay Lab 24 Hour Post-fertilization zebrafish Assay for Mortality (AID 2284389)
Outline: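 Dechorionated wild-type zebrafish embryos, 1 per well, statically exposed from 6 hpf at 28C, 0.64% DMSO final. Mortality scored as binary present/absent at 24 hpf by brightfield microscopy, relative to DMSO.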

[2] = Tanguay_ZF_120hpf_DP24: Oregon State University Tanguay Lab 24 Hour Post-fertilization zebrafish Assay for Delayed Development (AID 2284390)
Outline: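 Dechorionated 5D wild-type zebrafish embryos exposed statically from 6 hpf, one per well, 0.64% DMSO final, 28 C, sealed and dark. Developmental progression scored at 24 hpf by brightfield as binary present/absent; dead embryos excluded.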

[3] = Tanguay_ZF_120hpf_CRAN: Oregon State University Tanguay Lab 120 Hour Post-fertilization zebrafish Assay for Craniofacial Malformation (AID 2284397)
Outline: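 Dechorionated Tropical 5D wild-type zebrafish embryos, one per well, were statically exposed from 6 to 120 hpf at 28C in 0.64% DMSO, with 5uM trimethyltin chloride as positive control. Craniofacial malformation was scored present/absent by brightfield microscopy, relative to DMSO.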

[4] = Tanguay_ZF_120hpf_AXIS: Oregon State University Tanguay Lab 120 Hour Post-fertilization zebrafish Assay for Axial Malformation (AID 2284398)
Outline: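 Dechorionated 5D wild-type zebrafish embryos exposed statically, one per well, from 6 to 120 hpf at 28C, 0.64% DMSO. Axial malformation scored as present/absent by brightfield microscopy at 120 hpf; dead embryos not scored.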

[5] = Tanguay_ZF_120hpf_MORT: Oregon State University Tanguay Lab 120 Hour Post-fertilization zebrafish Assay for Mortality (AID 2284399)
Outline: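 Dechorionated wild-type Tropical 5D zebrafish embryos, one per well from 6 hpf, static exposure to 120 hpf at 28C in sealed dark plates, 0.64% DMSO final. Mortality scored as binary by brightfield at 24 and 120 hpf.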

[6] = Tanguay_ZF_120hpf_EDEM: Oregon State University Tanguay Lab 120 Hour Post-fertilization zebrafish Assay for Edema Malformation (AID 2284400)
Outline: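 Dechorionated Tropical 5D wild-type embryos, one per well, statically exposed from 6 to 120 hpf at 28C in 0.64% DMSO. Edema scored present/absent by brightfield microscopy at 120 hpf; dead embryos not scored; fit versus DMSO.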

[7] = Tanguay_ZF_120hpf_BRN: Oregon State University Tanguay Lab 120 Hour Post-fertilization zebrafish Assay for Brain Region Malformation (AID 2284402)
Outline: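 Dechorionated wild-type Tropical 5D zebrafish embryos exposed statically from 6 to 120 hpf at 28C, one per well, 0.64% DMSO final. Brain malformation scored at 120 hpf by brightfield as present/absent; dead embryos not scored.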

[8] = Tanguay_ZF_120hpf_TCHR: Oregon State University Tanguay Lab 120 Hour Post-fertilization zebrafish Assay for Touch Responsive (AID 2284403)
Outline: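 Dechorionated Tropical 5D wild-type zebrafish embryos, one per well from 6 hpf, were statically exposed to 120 hpf at 28 °C (0.64% DMSO). Touch response was scored present/absent at 120 hpf and not scored in dead larvae.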

[9] = Tanguay_ZF_120hpf_ANY: Oregon State University Tanguay Lab 120 Hour Post-fertilization zebrafish Assay for Any Mortality and Malformation (AID 2284404)
Outline: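 Dechorionated Tropical 5D wild-type embryos, one per well from 6 hpf, static exposure in sealed, dark plates at 28C until 120 hpf, 0.64% DMSO final. Brightfield scoring of mortality and malformations as binary presence/absence, pooling 13 morphology endpoints.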

[10] = CCTE_Padilla_ZF_Score.Craniofacial: CCTE's 144 Hour Post-fertilization zebrafish Assay Score for Craniofacial Malformation, Padilla Lab (AID 2284405)
Outline: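 Wild-type zebrafish embryos (with chorions), one per well in 10% Hanks', were dosed at 6–8 hpf in sealed plates and kept at 26C. They were rinsed at 5 dpf. At 6 dpf two blinded assessors scored craniofacial malformations by brightfield stereomicroscopy.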

[11] = CCTE_Padilla_ZF_Score.Edema: CCTE's 144 Hour Post-fertilization zebrafish Assay Score for Edema Malformation, Padilla Lab (AID 2284406)
Outline: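 Wild-type zebrafish embryos, one per well in Hanks' solution, dosed at 6-8 hpf, sealed and reared at 26C on a 14:10 h cycle; rinsed on 5 dpf. At 6 dpf, blinded assessors scored edema by stereomicroscopy.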

[12] = CCTE_Padilla_ZF_Score.Spine: CCTE's 144 Hour Post-fertilization zebrafish Assay Score for Spine Malformation, Padilla Lab (AID 2284407)
Outline: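 Wild-type zebrafish embryos, one per well in Hanks' solution, dosed at 6–8 hpf in sealed plates at 26C, 14:10 h light:dark; rinsed at 5 dpf. Two blinded assessors scored spinal defects by stereomicroscopy at 6 dpf; fitted versus DMSO.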

[13] = CCTE_Padilla_ZF_Score.Swim_bladder: CCTE's 144 Hour Post-fertilization zebrafish Assay Score for Swim Bladder Malformation, Padilla Lab (AID 2284408)
Outline: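 Wild-type zebrafish embryos, one per well in 10% Hanks', dosed at 6–8 hpf, sealed, reared at 26C and rinsed at 5 dpf. Blinded assessors scored uninflated swim bladder by stereomicroscopy at 6 dpf, relative to DMSO.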

[14] = CCTE_Padilla_ZF_Score.Position: CCTE's 144 Hour Post-fertilization zebrafish Assay Score for Position, Padilla Lab (AID 2284409)
Outline: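 Wild-type zebrafish embryos (with chorions) exposed singly from 6–8 hpf in sealed wells of Hanks' solution at 26C, rinsed at 5 dpf. At 6 dpf, blinded assessors scored abnormal water-column position by brightfield stereomicroscopy, relative to DMSO.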

[15] = CCTE_Padilla_ZF_Score.Living: CCTE's 144 Hour Post-fertilization zebrafish Assay Score for Viability, Padilla Lab (AID 2284410);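 further: larval death at 6 dpf judged by absent heartbeat or coagulation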
Outline: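 Wild-type zebrafish embryos were exposed singly from 6–8 hpf in sealed wells of Hanks' solution at 26C, then rinsed at 5 dpf. At 6 dpf, blinded assessors scored mortality (no heartbeat or coagulation) by stereomicroscopy, fitted against DMSO.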

[16] = test system: SRY-box transcription factor 17 (SOX17) Protein Expression, Deisenroth Lab, SOX17 (gene 64321); assay: CCTE_Deisenroth_DEVTOX-GLR_Endo_SOX17: CCTE's DevTox GLR-Endo Assay Evaluation of SRY-box transcription factor 17 (SOX17) Protein Expression, Deisenroth Lab (AID 2284413)
Outline: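 Seed RUES2-GLR cells 24 h; start endoderm differentiation; dose at 0 and 24 h (1 nM - 200 uM, 10 points); fix at 48 h, stain nuclei, image 5 fields/well; compute SOX17+/total cells vs 0.2% DMSO.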

For `O=C(O)C(F)(F)C(F)(F)C(F)(F)C(F)(F)C(=O)O`, the outcome [1] was “inactive”, the outcome [2] was “inactive” and the outcome [3] was “inactive”. For the same compound, the outcome [4] was “inactive”, the outcome [5] was “inactive” and the outcome [6] was “inactive”. The outcome [7] was “inactive”, the outcome [8] was “inactive” and the outcome [9] was “inactive”. For the same compound, the outcome [10] was “inactive”, the outcome [11] was “inactive” and the outcome [12] was “inactive”. For the same compound, the outcome [13] was “inactive”, the outcome [14] was “inactive” and the outcome [15] was “inactive”.

For `C[N+](C)(C)CCCNS(=O)(=O)C(F)(F)C(F)(F)C(F)(F)C(F)(F)C(F)(F)C(F)(F)C(F)(F)C(F)(F)F`, the outcome [1] was “inactive”, the AC50 [2] was 89.2 µM (active) and the AC50 [3] was 70.4 µM (active). For the same compound, the outcome [4] was “inactive”, the outcome [5] was “inactive” and the AC50 [6] was 67.1 µM (active). For the same compound, the outcome [7] was “inactive”, the outcome [8] was “inactive” and the AC50 [9] was 80 µM (active). For the same compound, the outcome [10] was “inactive”, the outcome [11] was “inactive” and the outcome [12] was “inactive”. For the same compound, the outcome [13] was “inactive”, the outcome [14] was “inactive” and the AC50 [15] was 50.1 µM (active).

For `CC1(C)[C@@H]2CC[C@@]1(C)C(=O)C2`, the outcome [16] was “inactive”.
